This is part of a sample that, as a whole, favours compounds with a hit. Of some 83,000 tested, about 20% had one in any assay.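 Method: cells in 96-well plates; compound added at one concentration; 48 h incubation; percent growth measured; values under 10 scored active.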 A number with no mark means an inactive call. The source made the active and inactive calls.
Experiments:
Assay in all cases: NCI-60 one-dose screen, 48 h (100 = growth as untreated, 0 = no growth, -100 = all killed)
Details in all cases: 10 µM unless noted
[1] = tested on: RPMI-8226 leukemia
[2] = tested on: OVCAR-8 ovarian
[3] = tested on: OVCAR-5 ovarian
[4] = tested on: OVCAR-4 ovarian
[5] = tested on: SK-OV-3 ovarian
[6] = tested on: IGROV1 ovarian
[7] = tested on: OVCAR-3 ovarian
[8] = tested on: HS 578T breast
[9] = tested on: NCI/ADR-RES ovarian
[10] = tested on: T-47D breast

Row | Structure (SMILES) | growth [1] | growth [2] | growth [3] | growth [4] | growth [5] | growth [6] | growth [7] | growth [8] | growth [9] | growth [10]
1 | CC(C)[O-].CC(C)[O-].CN(CCN(C)Cc1cc(F)cc(F)c1[O-])Cc1cc(F)cc(F)c1[O-].[Ti+4] | 32.9% | 10.6% | 12.4% | 14% | 16.4% | -42.2% (active) | 4.78% (active) | -16% (active) | 11.2% | 9.18% (active)
2 | O=[N+]([O-])c1ccc(N/N=C/c2c(O)ccc3ccccc23)nc1 | 31% | 34.9% | 77.5% | 21.2% | 50.9% | 18.5% | 20.3% | 117% | 27.3% | 47.4%
3 | CCC1(c2ccccc2)Oc2ccccc2-n2c(C#N)c3ccccc3c2C1=O (stereo not given) | 92.6% | 98.4% | 108% | 99.8% | 91.4% | 93.9% | 103% | 105% | 95.6% | 91.7%
4 | c1coc([C@@H]2C[C@@H]3Cc4ccc5ccccc5c4N2O3)c1 | 97.3% | 99.4% | 90.8% | 92.4% | 103% | 113% | 114% | 110% | 99.8% | 104%
5 | CSC1=Nc2c(c(C)c(-c3ccccc3)n2CCCN2CCCCC2)C2=NC(=O)C[C@H](C)N12 | -51.1% (active) | 44.6% | 83.1% | 43.6% | 26.9% | 22.6% | 24.5% | 11% | 82.4% | -2.25% (active)
6 | COc1cc(/C=C/C(=O)Nc2cccnc2Nc2cc(OC)c(OC)c(OC)c2)cc(OC)c1OC | 66.9% | 84.1% | 99.3% | 92.7% | 112% | 112% | 114% | 96.6% | 83.5% | 100%
7 | S=c1[nH]nc2sc3ccccc3n12 | 105% | 107% | 108% | 103% | 109% | 96.9% | 119% | 114% | 112% | 101%
8 | O=C(Nc1cccc(-n2cc(-c3ccncc3)c(-c3ccc(O)c(Cl)c3)n2)c1)Nc1ccc(Cl)c(C(F)(F)F)c1 | -27.4% (active) | -44.7% (active) | 39.4% | -5.46% (active) | 4.82% (active) | -20.9% (active) | -21.1% (active) | -0.107% (active) | 11.3% | -10% (active)
9 | CCCCCCCCCCCCNc1ncnc2[nH]ncc12 | 63% | 77.3% | 90.6% | 77.8% | 105% | 92.8% | 79.5% | 92.4% | 83.8% | 62.8%
10 | COc1cccc2c1O/C(=C\c1c([N+](=O)[O-])ncn1C)C2=O | -17% (active) | 94.4% | 108% | 106% | 93.4% | 97.4% | 106% | 111% | 98.1% | 106%
11 | COc1cc2c(-c3nc4cc(Cl)c(F)cc4s3)cc(=O)oc2c(C)c1OC | -56% (active) | -58.8% (active) | -65.5% (active) | -92.9% (active) | -85% (active) | -43.6% (active) | -98.6% (active) | -0.186% (active) | -10% (active) | -14.1% (active)
12 | COC(=O)CC1=C(C)/C(=C/c2[nH]c(-c3ccc[nH]3)cc2OC)N=C1C | -55.3% (active) | 6.58% (active) | 18.7% | 10.5% | 20.2% | 11.3% | -17.7% (active) | -14.9% (active) | 5.14% (active) | 0.172% (active)
13 | O=C1C2C3C=CC(O3)C2C(=O)N1Nc1ccccc1 (stereo not given) | 108% | 105% | 97.4% | 102% | 118% | 124% | 113% | 111% | 105% | 112%
14 | CCCCn1c(Cc2ccc(Cl)cc2)nc2cc(OC)c(OC)cc2c1=O | 23.4% | 70.1% | 93.5% | 71.1% | 187% | 69.9% | 80.9% | 114% | 75.7% | 101%
15 | CO[C@H]1CC(O[C@@H]2/C(C)=C/C[C@@H]3C[C@@H](C[C@]4(CC[C@H](C)[C@@H](C5CCCCC5)O4)O3)OC(=O)[C@@H]3C=C(C)/C(=N/O)[C@H]4OC/C(=C\C=C\[C@@H]2C)[C@]43O)O[C@@H](C)C1O (stereo not given in full) | -28.8% (active) | -51.3% (active) | -83% (active) | -88.5% (active) | -98.4% (active) | -47.4% (active) | -98.3% (active) | -43.7% (active) | -76.3% (active) | -78.1% (active)
16 | COc1ccc(-c2cc(Cc3cccs3)c(=O)n(Cn3cncn3)n2)cc1 | 98.7% | 92.9% | 88% | 98.5% | 103% | 122% | 113% | 106% | 101% | 93.9%
17 | COc1cc(/C=C/C(=O)c2c(-c3ccc(Cl)cc3)nc3sc(C)nn23)cc(OC)c1OC | -15.6% (active) | 53.3% | 106% | 74.8% | 110% | 89.7% | 88.4% | 109% | 59.8% | 19.3%
18 | COc1ccc(/C=C(\C#N)c2ccccc2)cc1 | 84.7% | 92% | 92.1% | 85.9% | 114% | 87.9% | 95.1% | 85.7% | 78% | 88.6%
19 | CCCCCCC/C(=N\N=C(N)N)c1ccc(O)cc1 | 11% | 60.4% | 58.3% | 36.2% | 46.8% | 33.6% | 35.8% | 57.3% | 69.9% | -31.6% (active)
20 | Nc1nc(SCC2(CCl)COC2)c2[nH]cnc2n1 | 96.4% | 95.8% | 100% | 86.8% | 92.9% | 101% | 109% | 89.4% | 109% | 100%
21 | CCCCCCOc1ccc(/C=N/NC(N)=S)cc1 | 7.2% (active) | 70.6% | 84.5% | 26.5% | 90.6% | 13.9% | 28.5% | 61.8% | 58.5% | 24%
22 | Oc1ccc(Cc2ccc(O)c(C3CC(c4ccc(Cl)cc4)=NN3)c2)cc1C1CC(c2ccc(Cl)cc2)=NN1 (stereo not given) | 17.4% | 15.8% | 37.8% | 43.5% | 50.5% | 18.5% | 10% (active) | 13.8% | 4.68% (active) | 38.3%
23 | CCc1[nH]nc(-c2ccc(OC)cc2)c1-c1ccccc1OCCN(CC)CC | 97.5% | 107% | 92.6% | 91.4% | 91.8% | 98.6% | 104% | 99.4% | 100% | 97.4%
24 | COc1ccc2c(c1)C(=O)c1c-2c(=O)n(CCCCCCC(=O)NO)c2ccccc12 | -2.83% (active) | 7.33% (active) | -4.52% (active) | 4.23% (active) | -3.32% (active) | -34.9% (active) | -19.6% (active) | -2.26% (active) | -14.1% (active) | -11.8% (active)
25 | NCCCc1nnc(CCC(=O)c2nc3ccccc3[nH]2)o1 | 101% | 110% | 104% | 104% | 106% | 104% | 119% | 112% | 97.9% | 97.7%

Reference: PubChem BioAssay (NCI)
